Screening results: PubChem BioAssay, National Center for Advancing Translational Sciences (NCATS)
AID923: qHTS Assay for Allosteric/Competitive Inhibitors of Caspase-1: Spectroscopic Profiling in AFC Spectral Region; compound fluorescence, AFC spectral region (405/520 nm); Potency, µM (doses to about 57.5 µM), for inactives: at the top dose fluorescence increase, most hits filed as activators; actives 1.1% (n = 75,000); also: potency is read from the fitted curve at half-maximal effect; 0% is about no effect
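Compound autofluorescence profiled at 405 nm ex/520 nm em during kinetic caspase 1 run (50 nM enzyme, 5 uM Ac-WEHD-AFC, HEPES pH 7.5, 10 mM DTT). Titration up to 57 uM; baseline from regression intercept, normalized to AFC standard curve.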
HSD17B inhib: qHTS Assay for Inhibitors of HSD17B4, hydroxysteroid (17-beta) dehydrogenase 4. recombinant HSD17B10, NADH fluorescence kinetic. Potency, µM (top dose mostly 57.1 µM), for the others: top-dose activity change, negative = inhibition, usual class: inhibitors. actives 7.6% (n = 75,000). AID 893, 2007;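 also: the protocol describes HADH2 (HSD17B10) and not the HSD17B4 of the title; potency is read from the fitted curve at half-maximal effect; % is scaled to controls: 0 for no effect and ±100 for the full control effect; nearly all actives have a fitted effect of over 70% in size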
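His-tagged E. coli-expressed HADH2 at 20 nM in 100 mM Tris-HCl pH 9.0 with 0.01 % Tween-20, preincubated 15 min with compound at room temperature. Reaction with 1 mM NAD+ and 90 uM beta-hydroxybutyryl coenzyme A; NADH fluorescence (360/450 nm) read kinetically over 4 min, last minus first point.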
A350 fluor: qHTS Assay for Spectroscopic Profiling in A350 Spectral Region; actives 11% (n = 59,000); max dye-equivalent concentration, M; AID 590, 2007; Compound autofluorescence, 340/450 nm, Alexa 350 dye-equivalents; hits give high values; in the data active = max dye-equivalent concentration above about 10 nM; inconclusive = mostly about 1.1 nM to 9.6 nM
4-MU autofl: qHTS Assay for Spectroscopic Profiling in 4-MU Spectral Region | compound autofluorescence, 340/450 nm, 4-MU equivalents; hits give high values | max dye-equivalent concentration, M | actives 11% (n = 59,000); in the data active = max dye-equivalent concentration above about 10 nM; inconclusive = mostly about 1.1 nM to 9.6 nM
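Compounds in 100 mM Tris, pH 8.0, sat 15 min at room temperature before fluorescence was read at 340 nm excitation/450 nm emission; a per-plate six-point 4-MU standard curve converted signals to dye-equivalent concentration at each compound concentration.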
HADH2 inhib: qHTS Assay for Inhibitors of HADH2 (Hydroxyacyl-Coenzyme A Dehydrogenase, Type II); 3-hydroxyacyl-CoA dehydrogenase type-2 (Homo sapiens), Q99714; recombinant HADH2, NADH fluorescence, beta-hydroxybutyryl-CoA; Potency, µM (top dose mostly 57.1 µM), without a hit: top-dose activity change, negative = inhibition, actives largely listed as inhibitors; actives 3.4% (n = 73,000); AID 886, 2007; also: potency is read from the fitted curve at half-maximal effect; % is scaled to controls: 0 for no effect and ±100 for the full control effect; nearly all actives have a fitted effect of over 60% in size
Target sequence (Q99714 whole entry, looked up, one chain of several): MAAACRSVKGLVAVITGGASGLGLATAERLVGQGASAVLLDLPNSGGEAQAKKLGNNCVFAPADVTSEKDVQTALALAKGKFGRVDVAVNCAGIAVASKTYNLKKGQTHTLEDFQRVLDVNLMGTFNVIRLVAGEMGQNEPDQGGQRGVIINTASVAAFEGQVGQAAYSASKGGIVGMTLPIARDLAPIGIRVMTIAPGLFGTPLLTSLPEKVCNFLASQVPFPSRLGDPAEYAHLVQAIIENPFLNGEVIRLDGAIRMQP
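Buffer 100 mM Tris-HCl pH 9.0/0.01% Tween-20; HADH2 20 nM; NAD+ 1 mM; beta-hydroxybutyryl-CoA 90 uM (all final). 15 min cpd preincubation, RT.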
CRE Fsk mod: Cell signaling CRE-BLA (Fsk stim) | Potency, µM (highest dose often 38.2 µM), without a hit: at the highest dose activity change, negative = inhibition, most hits filed as activators | AID 662, 2007 | CHO CRE-bla reporter (cAMP response element driving beta-lactamase), forskolin EC10, beta-lactamase ratio | actives 2.5% (n = 71,000); active = well fitted activation curve with a large enough effect in the signal ratio, with a control signal flat, not every such curve was filed as active; inconclusive = small, poorly fitted or top-dose-only effect, or effect the other way, or a change in a side signal; the % refers to the signal ratio; also: potency is read from the fitted curve at half-maximal effect; % of control where 0% means no effect
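The 460nm/530nm emission ratio after CCF4 loading defined %Activity, from which AC50 values were obtained. CRE-bla CHO cells received compound dilution series together with an EC10 level of NKH 477 for 3 hours at 37 degrees Celsius.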
Active calls of the source: *; i = inactive; ? = inconclusive; / = no result given; [ ] = another dose, or the depositor's remark. Hits are enriched below; roughly 14% of the tested compounds scored in any of these assays. Unless noted, calls follow the shape of the dose curve; as a rule, active = well fitted curve in the direction sought with a large enough effect; inconclusive = small, poorly fitted or top-dose-only effect, or another doubt; inactive = no such curve, though single readings can be large; an effect the other way counts as inactive or inconclusive.

SMILES	AID923	HSD17B inhib	A350 fluor	4-MU autofl	HADH2 inhib	CRE Fsk mod
FC(F)(F)c1cc(-c2ccccc2)nc(N2CCCCCC2)n1	2%	-13%	2.7e-08M*	3e-08M*	1%	20%
CCOc1ccccc1Oc1c(C)oc2c(CN3CCN(C)CC3)c(O)ccc2c1=O	4%	32µM*	1.7e-06M*	1.2e-06M*	?	?
CC1CCC2C(C1)c1sc(=O)[nH]c1SC2(C)C (stereo unspecified)	1%	-16%	i	i	?	10µM*
Clc1c(CSc2nc3ccccc3o2)nc2ccccn12	2%	-18%	i	i	-26%	?
CCc1ccccc1NC(=O)CSC1=C(C#N)C(c2ccc3c(c2)OCO3)C2=C(CCCC2=O)N1 (stereo unspecified)	-1%	1%	i	i	-8%	-1%
CCOC(=O)c1cnc2nc(C)[nH]n2c1=O	-1%	-3%	i	i	2%	?
NC(N)=N/N=C\c1ccc(O)c(C(=O)O)c1	1%[11.5 µM]	?	3.3e-08M*	3e-08M*	-26%[11.4 µM]	6%[7.6 µM]
CCOC(=O)c1oc2nc(C(C)C)c3c(c2c1N)CC(C)(C)OC3	0%	16µM*	8.3e-07M*	6e-07M*	91%	25%
O=C(Nc1ccccc1)c1ccc(Cc2nc3ccccc3[nH]2)cc1	1%	1%	/	/	3%	/
CC1(C)CC(=O)C2=C(C1)Nc1[nH]n(-c3ccccc3)c(=O)c1C2c1ccc2c(c1)OCO2 (stereo unspecified)	-2%	-5%	i	i	-13%	-11%
Cc1nc2c(c(=O)n1CC1CCCO1)c1nc3ccccc3nc1n2Cc1ccc2c(c1)OCO2 (stereo unspecified)	/	/	1.7e-08M*	1.8e-08M*	/	/
CCCc1nc(N2CCCC2)c(C#N)c2c1CCCC2	/	/	1.2e-07M*	1.1e-07M*	/	/
Cc1ccccc1N1C(=O)c2cc(S(N)(=O)=O)c(Cl)cc2NC1C (stereo unspecified)	-4%	32µM*	/	/	?	/
CCOC(=O)c1c(N)ssc1=S	2%	?	/	/	1.3µM*	9%
Nc1nncn1C(=O)CCc1ccccc1	2%	4%	i	i	-5%	-23%
CC1CCC2C(=O)N3C(CCC(C)[C@H]3c3ccccc3Br)C(=O)N2C1c1ccccc1Br (stereo partly specified)	-2%[11.5 µM]	-1%[11.4 µM]	/	/	3%[11.4 µM]	/
CN(C)CCCO[C@H]1[C@@H]2OC(C)(C)O[C@@H]2O[C@@H]1[C@H](O)CO	0%[25.7 µM]	-1%[25.6 µM]	i	i	3%[25.6 µM]	-7%[17.1 µM]
O=C1[C@H]2[C@H]3[C@H](O)[C@H](O)C/C(=N/OCc4ccccc4)[C@@H]3CC[C@@H]2C(=O)N1Cc1ccc2c(c1)OCO2	-2%[11.5 µM]	6%[11.4 µM]	/	/	10%[11.4 µM]	/
CCOC(=O)N1CCC(c2cc(=O)n3[nH]c(C)c(-c4ccc(F)cc4)c3n2)CC1	-1%	20µM*	/	/	-30%	0%
CCN(CC)CCn1c2ccccc2c2cnc(N=CN(C)C)c(C#N)c21	1%	?	1.1e-07M*	8.9e-08M*	-15%	?
Cc1cc(C)c(NC(=O)CCCN2CCOCC2)c(C)c1	-4%	0%	i	i	11%	0%
COc1ccccc1OCCCn1c(C)c(C#N)c2ccccc21	2%	-7%	i	i	-6%	14%
Cc1onc(-c2c(F)cccc2Cl)c1C(=O)Nc1nc2c(s1)CCCC2	2%	20µM*	2.9e-07M*	2.8e-07M*	-16%	?
COc1ccc(N2CCN(C(=O)CN3C(=O)c4ccccc4S3(=O)=O)CC2)cc1	0%	1%	i	i	5%	-6%
CCOC(=O)c1c(-c2ccccc2)csc1NC(=O)c1nn(CC)cc1Br	0%	32µM*	3.7e-08M*	4.1e-08M*	32µM*	2.5µM*
CC(C)Sc1nc(-c2cccs2)nc2c1c(=O)n(C)c(=O)n2C	-3%	?	/	/	4%	3.2µM*
CCOc1cccc(C(=O)NC2CCCCC2)c1	-1%	4%	i	i	12%	5%
